The nature of the assay: NCI Yeast Anticancer Drug Screen. Data for the rad50EPP+ strain (AID 151).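 Further: 0% = growth of vehicle-treated control cultures.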 The conditions noted are these: S. cerevisiae rad50 mutant strain, stronger effect = higher value. Here is the method: Growth inhibition of yeast strains with defined genetic alterations is measured as a screen for potential anti-cancer activity. Selected strains with alterations in DNA damage repair or cell cycle control were exposed to compounds and growth inhibition was measured relative to vehicle treated controls. The strain used in this assay is rad50EPP+

Growth inhibition data for eight compounds are collected here from PubChem BioAssay (NCI).

Compounds without any hit were thinned out: in the full panel of roughly 79,000, 15% have a hit. Unmarked numbers belong to inactive results. Active and inactive are the calls of the source. No stated cut-off is given here; in the data, active means growth inhibition above about 70%; inactive means the rest.

With `CCN(CC)C(=S)N/N=C(\C)c1ccccc1O`, the growth inhibition runs as follows: (at 1.2 µM) 9%; (at 3.7 µM) -7%; (at 11.0 µM) 15%; (at 33.0 µM) 45%; (at 100.0 µM) 83% (active).
For `CCN(CC)C(=S)SC(=S)N(CC)CC`, in that order: -1%, 7%, 37%, 91% (active) and 99% (active).
On to `OB(O)c1ccccc1C#Cc1ccccc1`, for which the growth inhibition is -1% (at 1.2 µM); 3% (at 3.7 µM); 12% (at 11.0 µM); 33% (at 33.0 µM); 34% (at 100.0 µM).
With `O=C1CCC(Cc2ccccc2)CN1` (stereo not given), the growth inhibition is -1% (at 1.2 µM); 0% (at 3.7 µM); 12% (at 11.0 µM); 25% (at 33.0 µM); 42% (at 100.0 µM).
Regarding `CC1(c2ccccc2)O[C@@H]2C[C@H]3[C@@H]4CCC5=CC(=O)C=C[C@]5(C)[C@@]4(F)[C@@H](O)C[C@]3(C)[C@]2(C(=O)CO)O1` (stereo not given in full), the growth inhibition was 3% (at 1.2 µM); 3% (at 3.7 µM); 7% (at 11.0 µM); 11% (at 33.0 µM); 23% (at 100.0 µM).
For the compound `N#C/C(=C\NC(=S)Nc1ccc(S(N)(=O)=O)cc1)C(=O)c1ccc2ccccc2c1`, the growth inhibition is -1% (at 1.2 µM); -3% (at 3.7 µM); 0% (at 11.0 µM); 0% (at 33.0 µM); -2% (at 100.0 µM).
Turning to `Cc1cc(O)c(C(C)C)cc1SC#N`, the growth inhibition was -12% (at 1.2 µM); -5% (at 3.7 µM); 1% (at 11.0 µM); 10% (at 33.0 µM); 89% (active) (at 100.0 µM).
In the same order, the values of `O=C(/C(=C/c1ccc(O)cc1)c1ccccc1)c1ccccc1` are -5%, -2%, 1%, 15% and 9%.
